In test [1] the target is T1, Methionyl-tRNA synthetase, putative (Leishmania donovani (strain BPK282A1)) (UniProt E9BF75).
T1 sequence (whole entry): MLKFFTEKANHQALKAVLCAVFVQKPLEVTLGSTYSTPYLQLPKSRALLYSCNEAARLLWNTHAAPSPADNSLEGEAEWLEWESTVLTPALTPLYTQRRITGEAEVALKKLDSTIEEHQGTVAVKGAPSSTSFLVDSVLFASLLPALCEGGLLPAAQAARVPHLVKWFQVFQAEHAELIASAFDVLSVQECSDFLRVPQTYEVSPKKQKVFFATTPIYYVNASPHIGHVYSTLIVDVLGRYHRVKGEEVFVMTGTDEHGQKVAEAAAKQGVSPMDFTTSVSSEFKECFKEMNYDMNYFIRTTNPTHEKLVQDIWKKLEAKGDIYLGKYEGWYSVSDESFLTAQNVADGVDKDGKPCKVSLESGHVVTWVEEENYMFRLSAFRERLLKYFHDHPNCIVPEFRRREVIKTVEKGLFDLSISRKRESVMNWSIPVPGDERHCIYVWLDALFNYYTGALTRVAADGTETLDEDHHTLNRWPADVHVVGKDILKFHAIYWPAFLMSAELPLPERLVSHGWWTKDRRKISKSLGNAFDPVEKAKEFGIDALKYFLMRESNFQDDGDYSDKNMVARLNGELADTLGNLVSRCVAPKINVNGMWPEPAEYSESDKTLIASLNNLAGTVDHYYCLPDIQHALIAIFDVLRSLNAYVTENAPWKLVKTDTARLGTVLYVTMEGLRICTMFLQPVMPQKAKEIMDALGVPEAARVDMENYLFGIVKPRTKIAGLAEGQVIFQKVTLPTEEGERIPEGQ
Briefly: Leishmania donovani Methionine tRNA synthetase (LdMetRS):v7. Dose response assay. The format is functional. On the set-up: conc 80 nM, time 150 minutes.

Test [2] concerns the target Protein translocase subunit SecA (Escherichia coli (strain K12)) (UniProt P10408). Briefly: Assay to Identify E. coli SecA ATPase Inhibitors. It counts as functional. On the set-up: scale not given: direction of the effect not stated beside the values. The settings on record: 30 µM.
In test [3] the target is T2, Ubiquitin-activating enzyme e1, putative (Leishmania donovani (strain BPK282A1)) (UniProt E9BSI1).
T2 sequence (whole entry): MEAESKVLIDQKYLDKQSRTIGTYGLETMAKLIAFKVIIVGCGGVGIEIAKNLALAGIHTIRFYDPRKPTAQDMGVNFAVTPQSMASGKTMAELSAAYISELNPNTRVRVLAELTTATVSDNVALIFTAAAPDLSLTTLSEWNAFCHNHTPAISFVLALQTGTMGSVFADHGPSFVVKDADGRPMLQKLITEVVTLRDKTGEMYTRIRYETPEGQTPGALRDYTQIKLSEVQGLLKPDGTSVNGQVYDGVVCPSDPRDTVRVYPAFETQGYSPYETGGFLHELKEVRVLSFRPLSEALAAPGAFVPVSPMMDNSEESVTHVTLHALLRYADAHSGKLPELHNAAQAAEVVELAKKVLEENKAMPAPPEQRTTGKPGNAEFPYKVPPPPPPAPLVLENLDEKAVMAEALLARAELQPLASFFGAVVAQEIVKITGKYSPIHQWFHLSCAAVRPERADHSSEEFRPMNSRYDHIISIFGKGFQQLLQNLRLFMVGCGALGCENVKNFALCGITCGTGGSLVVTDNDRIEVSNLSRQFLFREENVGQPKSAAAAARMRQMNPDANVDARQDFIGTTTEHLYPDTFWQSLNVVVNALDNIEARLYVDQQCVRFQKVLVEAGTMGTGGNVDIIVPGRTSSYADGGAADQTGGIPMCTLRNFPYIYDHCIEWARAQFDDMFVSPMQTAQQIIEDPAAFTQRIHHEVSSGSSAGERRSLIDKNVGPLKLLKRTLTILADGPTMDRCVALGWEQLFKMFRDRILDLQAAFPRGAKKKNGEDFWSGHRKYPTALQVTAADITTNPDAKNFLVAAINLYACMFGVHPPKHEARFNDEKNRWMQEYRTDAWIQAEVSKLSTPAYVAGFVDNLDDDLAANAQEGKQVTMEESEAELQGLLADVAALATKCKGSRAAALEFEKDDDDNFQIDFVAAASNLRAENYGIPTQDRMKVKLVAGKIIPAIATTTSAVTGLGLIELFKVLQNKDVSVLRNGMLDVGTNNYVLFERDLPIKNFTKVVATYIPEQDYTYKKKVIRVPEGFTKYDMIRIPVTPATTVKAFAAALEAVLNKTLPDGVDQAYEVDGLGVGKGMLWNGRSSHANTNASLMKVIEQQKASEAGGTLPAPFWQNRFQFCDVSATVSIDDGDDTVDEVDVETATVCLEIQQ
Kind of test: Leishmania donovani Ubiquitin Activating Enzyme (LdE1). On the set-up: scale not given: direction of the effect not stated beside the values. The format is functional. The settings on record: 30 µM.

Test [4] deals with T3, Aspartate--tRNA(Asp/Asn) ligase (Mycobacterium tuberculosis (strain ATCC 25618 / H37Rv)) (UniProt P9WFW3).
T3 sequence (whole entry): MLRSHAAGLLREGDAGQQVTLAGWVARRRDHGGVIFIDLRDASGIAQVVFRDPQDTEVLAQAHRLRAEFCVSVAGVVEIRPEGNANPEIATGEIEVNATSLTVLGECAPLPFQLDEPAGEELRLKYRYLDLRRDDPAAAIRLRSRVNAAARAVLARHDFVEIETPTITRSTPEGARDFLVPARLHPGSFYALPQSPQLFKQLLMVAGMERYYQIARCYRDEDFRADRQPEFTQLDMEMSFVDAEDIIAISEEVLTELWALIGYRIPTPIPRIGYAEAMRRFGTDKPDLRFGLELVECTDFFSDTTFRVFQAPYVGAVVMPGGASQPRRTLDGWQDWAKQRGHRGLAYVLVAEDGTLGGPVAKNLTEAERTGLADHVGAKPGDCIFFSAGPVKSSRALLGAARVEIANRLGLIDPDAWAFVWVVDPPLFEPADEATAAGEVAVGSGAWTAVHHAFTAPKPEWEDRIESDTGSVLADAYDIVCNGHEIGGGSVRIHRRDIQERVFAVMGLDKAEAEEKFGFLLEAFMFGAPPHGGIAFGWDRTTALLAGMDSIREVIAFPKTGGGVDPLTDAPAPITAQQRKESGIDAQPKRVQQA
Kind of test: Assay for Asp RNA synthetase-1 from Mycobacterium tuberculosis. It counts as functional. On the set-up: scale not given: direction of the effect not stated beside the values. The settings on record: 30 µM.

Test [5] deals with AMP-activated protein kinase, AMPK (Homo sapiens) (UniProt P54646+O43741+P54619+Q9UGJ0+Q9Y478+Q13131+Q9UGI9). Kind of test: AMP-dependent Kinase enzyme assay. An in vitro enzyme assay that detects ADP turnover that is directly proportional to AMPK activity. This uses naive AMPK that is activated during the assay with MK-8722. It counts as functional. On the set-up: scale not given: direction of the effect not stated beside the values. The settings on record: 30 µM.

The target in test [6] is Sialic acid-binding Ig-like lectin 9 (Homo sapiens) (UniProt Q9Y336). Briefly: Hs-Siglec9 ALPHAscreen SOP 20170721. The settings on record: 10 µM. On the set-up: scale not given: direction of the effect not stated beside the values. Background: Alpha assays give light when donor and acceptor beads are brought close together.
Chain of Sialic acid-binding Ig-like lectin 9 (Homo sapiens) (Q9Y336 whole entry): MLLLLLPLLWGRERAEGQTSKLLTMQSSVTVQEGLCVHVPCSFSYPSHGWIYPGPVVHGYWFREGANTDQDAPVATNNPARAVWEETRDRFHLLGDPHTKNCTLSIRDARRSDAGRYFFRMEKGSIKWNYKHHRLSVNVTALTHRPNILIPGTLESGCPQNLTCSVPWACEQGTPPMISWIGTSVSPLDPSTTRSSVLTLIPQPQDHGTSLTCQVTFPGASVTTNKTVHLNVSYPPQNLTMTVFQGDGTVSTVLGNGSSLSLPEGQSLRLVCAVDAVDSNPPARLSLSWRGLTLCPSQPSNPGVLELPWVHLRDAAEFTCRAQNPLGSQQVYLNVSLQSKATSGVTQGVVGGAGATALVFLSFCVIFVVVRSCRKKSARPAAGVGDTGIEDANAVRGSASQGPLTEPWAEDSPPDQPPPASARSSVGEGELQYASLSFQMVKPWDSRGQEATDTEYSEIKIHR
Another test has as its system Trypanosoma cruzi. Briefly: Trypanosoma cruzi phosphomannomutase and mannose-1-phosphate guanylyltransferase assay. The format is functional. On the set-up: scale not given: direction of the effect not stated beside the values. The settings on record: 10 µM.
Test [7] has as its target T4, Arginase-2, mitochondrial (Homo sapiens) (UniProt P78540).
T4 sequence (whole entry): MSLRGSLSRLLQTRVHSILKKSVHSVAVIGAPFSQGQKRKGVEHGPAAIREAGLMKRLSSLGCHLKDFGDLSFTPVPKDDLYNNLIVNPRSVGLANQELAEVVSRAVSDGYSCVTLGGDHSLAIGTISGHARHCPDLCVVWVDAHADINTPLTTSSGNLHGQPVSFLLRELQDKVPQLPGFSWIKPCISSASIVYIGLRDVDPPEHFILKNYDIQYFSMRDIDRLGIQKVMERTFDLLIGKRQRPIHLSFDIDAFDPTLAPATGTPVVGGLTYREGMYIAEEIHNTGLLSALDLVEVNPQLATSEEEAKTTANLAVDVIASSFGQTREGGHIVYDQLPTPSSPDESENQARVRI
Briefly: in vitro enzyme assay to detect the production of urea directly proportional to the activity of Arginase II. On the set-up: scale not given: in the data most compounds retested in dose-response had high values. It counts as functional.

Test [8] addresses T5, Proteasome subunit beta (Trypanosoma cruzi) (UniProt O96673).
T5 sequence (whole entry): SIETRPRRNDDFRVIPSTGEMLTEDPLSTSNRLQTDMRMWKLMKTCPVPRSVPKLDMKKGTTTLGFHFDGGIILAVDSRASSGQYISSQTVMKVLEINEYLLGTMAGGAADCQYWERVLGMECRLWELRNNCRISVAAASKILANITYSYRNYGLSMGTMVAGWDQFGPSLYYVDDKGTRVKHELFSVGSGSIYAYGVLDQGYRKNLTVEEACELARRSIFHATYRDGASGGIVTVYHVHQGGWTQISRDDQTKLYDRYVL
Briefly: Trypanosoma cruzi proteasome chymotrypsin-like activity (TcProtChymo) assay. On the set-up: scale not given: in the data most compounds retested in dose-response had high values. The settings on record: 9.37 µM. The format is functional.

The species named for a further test is Homo sapiens. Briefly: To identify inhibition of the IFN signalling (Jak-Stat) pathway via expression of an eGFP reporter gene under the control of an IFN-stimulated response element (ISRE) containing MxA promoter. It counts as functional. On the set-up: scale not given: direction of the effect not stated beside the values. The settings on record: 30 µM.
For test [9], the target named is Shiga toxin 2 (Escherichia coli O157:H7) (UniProt P09385+P09386). Kind of test: E. coli 0.157:H7 Shiga Toxin SOP - stx2 screening assay. On the set-up: scale not given: direction of the effect not stated beside the values. The settings on record: 30 µM. The format is functional.
Test [10] deals with T6, Tyrosyl-tRNA synthetase, putative (Trypanosoma cruzi (strain CL Brener)) (UniProt Q4DSP6).
T6 sequence (whole entry): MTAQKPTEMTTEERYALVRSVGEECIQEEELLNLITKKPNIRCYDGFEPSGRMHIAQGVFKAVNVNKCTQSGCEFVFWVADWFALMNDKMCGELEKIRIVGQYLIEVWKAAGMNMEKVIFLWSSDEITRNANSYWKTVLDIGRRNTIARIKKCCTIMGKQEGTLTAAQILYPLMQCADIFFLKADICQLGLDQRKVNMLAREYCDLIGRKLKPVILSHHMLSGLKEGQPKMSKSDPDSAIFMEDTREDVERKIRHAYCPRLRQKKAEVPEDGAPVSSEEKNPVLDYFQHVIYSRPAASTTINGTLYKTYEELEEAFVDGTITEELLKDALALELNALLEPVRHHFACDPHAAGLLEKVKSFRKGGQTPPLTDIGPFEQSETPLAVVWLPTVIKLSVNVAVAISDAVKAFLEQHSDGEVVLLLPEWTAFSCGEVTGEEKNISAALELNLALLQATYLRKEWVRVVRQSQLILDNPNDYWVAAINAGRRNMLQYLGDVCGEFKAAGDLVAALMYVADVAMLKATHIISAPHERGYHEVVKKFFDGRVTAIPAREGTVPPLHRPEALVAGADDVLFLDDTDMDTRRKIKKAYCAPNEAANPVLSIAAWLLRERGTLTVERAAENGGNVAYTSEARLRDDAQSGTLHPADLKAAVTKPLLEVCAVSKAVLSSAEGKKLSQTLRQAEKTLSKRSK
Kind of test: Trypanosoma cruzi tyrosyl tRNA synthetase (TcYRS) _High Tyrosine SOP. The format is functional. On the set-up: scale not given: in the data most compounds retested in dose-response had high values. The settings on record: 30 µM.

Test [11] has as its target T6, Tyrosyl-tRNA synthetase, putative (Trypanosoma cruzi (strain CL Brener)). Briefly: Trypanosoma cruzi tyrosyl tRNA synthetase (TcYRS) SOP. It counts as functional. The settings on record: 30 µM. On the set-up: scale not given: direction of the effect not stated beside the values.
The target in test [12] is Chromo domain-containing protein 1 (Saccharomyces cerevisiae (strain ATCC 204508 / S288c) (Baker's yeast)) (UniProt P32657). Briefly: ScCHD-1 Enzyme Inhibition Assay. On the set-up: scale not given: in the data most compounds retested in dose-response had high values. The settings on record: 30 µM. The format is functional.
Chain of Chromo domain-containing protein 1 (Saccharomyces cerevisiae (strain ATCC 204508 / S288c) (Baker's yeast)) (P32657 whole entry, the tested form may be a part): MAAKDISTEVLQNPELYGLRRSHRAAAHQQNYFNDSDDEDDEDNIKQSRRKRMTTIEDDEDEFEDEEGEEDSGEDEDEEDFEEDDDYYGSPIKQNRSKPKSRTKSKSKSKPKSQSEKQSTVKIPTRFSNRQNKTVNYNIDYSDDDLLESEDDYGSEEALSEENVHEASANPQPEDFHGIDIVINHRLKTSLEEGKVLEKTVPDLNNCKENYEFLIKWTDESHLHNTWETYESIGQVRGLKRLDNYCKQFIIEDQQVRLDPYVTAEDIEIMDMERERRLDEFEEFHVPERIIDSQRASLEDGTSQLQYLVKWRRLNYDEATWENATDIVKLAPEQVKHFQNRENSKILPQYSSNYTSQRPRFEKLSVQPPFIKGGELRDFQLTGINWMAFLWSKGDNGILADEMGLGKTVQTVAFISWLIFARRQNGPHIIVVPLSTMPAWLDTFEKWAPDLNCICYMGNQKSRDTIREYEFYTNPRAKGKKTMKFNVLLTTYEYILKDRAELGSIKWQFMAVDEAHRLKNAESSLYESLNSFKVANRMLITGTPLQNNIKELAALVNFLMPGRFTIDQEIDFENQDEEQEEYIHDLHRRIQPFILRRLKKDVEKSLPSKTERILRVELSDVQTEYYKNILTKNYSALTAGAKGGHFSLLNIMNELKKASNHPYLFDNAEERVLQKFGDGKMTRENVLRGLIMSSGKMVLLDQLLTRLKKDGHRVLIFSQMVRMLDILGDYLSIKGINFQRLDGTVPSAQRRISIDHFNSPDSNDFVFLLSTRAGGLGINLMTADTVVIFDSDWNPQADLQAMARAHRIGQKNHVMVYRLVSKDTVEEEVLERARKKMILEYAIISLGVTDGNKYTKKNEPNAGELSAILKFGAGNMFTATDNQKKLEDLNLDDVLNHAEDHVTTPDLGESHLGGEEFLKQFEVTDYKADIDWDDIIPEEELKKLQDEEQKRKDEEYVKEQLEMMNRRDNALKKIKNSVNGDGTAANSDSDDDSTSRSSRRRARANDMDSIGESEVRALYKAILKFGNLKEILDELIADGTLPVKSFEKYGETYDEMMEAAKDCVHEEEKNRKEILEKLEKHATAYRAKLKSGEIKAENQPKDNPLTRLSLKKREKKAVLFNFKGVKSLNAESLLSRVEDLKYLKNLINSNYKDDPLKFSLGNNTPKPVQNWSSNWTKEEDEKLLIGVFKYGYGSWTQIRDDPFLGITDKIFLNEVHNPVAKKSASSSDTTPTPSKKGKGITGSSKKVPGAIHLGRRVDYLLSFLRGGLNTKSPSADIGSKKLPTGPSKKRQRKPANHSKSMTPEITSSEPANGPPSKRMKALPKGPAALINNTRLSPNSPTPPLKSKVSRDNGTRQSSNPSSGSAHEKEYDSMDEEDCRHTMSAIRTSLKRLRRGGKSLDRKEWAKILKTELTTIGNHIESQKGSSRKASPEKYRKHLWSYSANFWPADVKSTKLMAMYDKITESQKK

In ChEMBL document CHEMBL3988442, “University of Dundee, Small-Polar-MMV Screening Library” (2021) one finds PXC50 and Percent Effect data, which are given here for three molecules.

The structures appear in SMILES notation. For some assays here: Measured potencies and affinities stand elsewhere. Where only a bound is given, the exact number is not on record here.

Chain of Protein translocase subunit SecA (Escherichia coli (strain K12)) (P10408 whole entry): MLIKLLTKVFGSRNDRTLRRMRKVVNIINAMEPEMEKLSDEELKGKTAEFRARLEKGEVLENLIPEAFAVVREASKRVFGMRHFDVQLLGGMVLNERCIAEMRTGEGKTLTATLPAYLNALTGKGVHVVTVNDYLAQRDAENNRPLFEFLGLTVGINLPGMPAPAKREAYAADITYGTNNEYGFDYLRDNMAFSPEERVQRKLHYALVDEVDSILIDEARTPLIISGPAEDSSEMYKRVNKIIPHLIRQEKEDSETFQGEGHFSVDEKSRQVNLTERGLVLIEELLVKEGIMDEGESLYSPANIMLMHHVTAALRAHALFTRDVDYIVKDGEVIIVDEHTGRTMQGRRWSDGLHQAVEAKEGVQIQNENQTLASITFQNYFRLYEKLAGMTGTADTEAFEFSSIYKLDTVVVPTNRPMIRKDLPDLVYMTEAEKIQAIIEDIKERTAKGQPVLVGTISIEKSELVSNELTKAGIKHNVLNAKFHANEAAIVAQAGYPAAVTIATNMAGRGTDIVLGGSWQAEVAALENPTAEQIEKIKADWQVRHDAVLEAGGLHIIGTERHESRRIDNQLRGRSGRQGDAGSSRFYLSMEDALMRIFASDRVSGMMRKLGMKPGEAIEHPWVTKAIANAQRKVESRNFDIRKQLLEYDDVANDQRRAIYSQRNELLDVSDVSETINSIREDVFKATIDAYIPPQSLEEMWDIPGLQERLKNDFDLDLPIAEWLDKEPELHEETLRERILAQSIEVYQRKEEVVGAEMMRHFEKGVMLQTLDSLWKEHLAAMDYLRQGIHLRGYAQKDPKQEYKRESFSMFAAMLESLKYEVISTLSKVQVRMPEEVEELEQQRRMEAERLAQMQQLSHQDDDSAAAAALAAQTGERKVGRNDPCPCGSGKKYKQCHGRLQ

With `O=C(O)CN1CCC(F)(F)C2(CCN(c3ccccn3)C2)C1` (centres undefined), the PXC50 in test [1] (MAX_EFFECT 7.981220657) and in test [1] (MAX_EFFECT 9.814814815) was less than 4 throughout.

Take `Cc1nc(CN2C[C@@H]3OCCN(c4ncc(F)cn4)[C@@H]3C2)cs1`: the Percent Effect in [2] is 0.0245%; in test [3], 5.33%; in [4], -1.08%; in test [5], 7.05%; in test [6] it was 2.47%; with Trypanosoma cruzi it was -1.74%. The Percent Effect in test [7] (33.3 µM) is -58.6%; in test [8], 11.3%; in the test filed under Homo sapiens, -21.1%; in test [9], 2.24%; in test [10], 4.17%; in test [11], 15%. The Percent Effect in [12] was -7%.

`O=C1CSC(c2ccsc2)c2c(n(C3CCOCC3)[nH]c2=O)N1` (centres undefined): the Percent Effect in test [2] was -1.28%; in [3] it was 14.7%; in test [4] it was -2.38%; in test [5], -5.51%; in [6], 3.3%; in the test with Trypanosoma cruzi, -0.589%. The Percent Effect in [7] (30 µM) was 7.03%; in [7] (33.3 µM), 94.2%; in test [8], 8.13%; in the test listed under Homo sapiens, 6.12%; in [9], -12.8%; in test [10], 6.35%. For the same molecule, the Percent Effect in [11] was 12.8%; in test [12], -11.9%.
